These results are taken from PubChem BioAssay AID488890 (Southern Research Specialized Biocontainment Screening …, 2010).

SMILES strings stand for the structures. The campaign covered roughly 320,000 compounds. About 1,300 (0.41%) were called active. Roughly 3% stayed inconclusive and do not appear here. No rule for the calls is given here. Only a sample is shown. Measured potencies and affinities stand elsewhere.

This test in a line: growth inhibition of non-replicating M. tuberculosis (AID 488890).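 Also: plate controls were DMSO cells for no effect and high antibiotic wells for full effect.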 Particulars: Mycobacterium tuberculosis non-replicating, at 25 µM, stronger effect = higher value.
By inhibition is commonly meant the change of the read-out against control, counted positive when it falls. As to `COc1ccccc1C(=O)N1CCC(C(=O)c2ccc(F)cc2)CC1`, the inhibition amounted to 5.17%.
With `O=C(O)C1CCCN(S(=O)(=O)c2ccccc2[N+](=O)[O-])C1` (stereo unspecified) the figure was -3.19%; with `CC(=O)c1cccc(NC(=O)CCc2nnc3ccc(N4CCN(C)CC4)nn23)c1`, 1.24%.
For `COC(=O)c1[nH]nc(C(=O)OC(C)(C)C)c1-c1ccccc1`, the inhibition worked out at 0.97%.
With `COc1ccc(C(=O)NCC(C)NC(=O)c2ccc(OC)c(Br)c2)cc1Br` (stereo unspecified) the figure was -0.81%; with `CCC(Oc1ccc(F)cc1)C(=O)N1CCCCCCC1` (stereo unspecified), -13.2%; with `COCCNC(=O)CS(=O)(=O)Cc1nc(-c2ccc(C)cc2)oc1C`, -26%.
To `CCC(CO)Nc1ncnc2onc(-c3ccc(F)cc3)c12` (stereo unspecified) belongs -5.65%.
To `Cc1nnsc1C(=O)N1CCN(c2cc(C(F)(F)F)ccn2)CC1` belongs 1.32%.
With `Cc1ccc(N(C(=O)CS(=O)CC(=O)Nc2ccc(F)cc2)C(C)C(=O)NC(C)(C)C)cc1` (stereo unspecified), the inhibition was -2.13%.
For the molecule `CC1CCCCN1S(=O)(=O)c1ccc([N+](=O)[O-])cc1` (stereo unspecified), the inhibition was -4.65%.
To `Cc1ccc(NC(=O)COC(=O)Cn2c(C)csc2=O)cc1` belongs 7.46%; to `COCCn1c(C)cc(C(=O)COC(=O)c2ccc(S(=O)(=O)N(C)C)cc2)c1C`, -12.9%; to `COCCn1c(C)cc(C(=O)COC(=O)c2cccc(O)c2)c1C`, -6.95%.
`COc1ccc([N+](=O)[O-])cc1NC(=O)c1cncc(Br)c1`: the inhibition came out at 36.5%.
With `CCOCCCNC(=O)C(c1ccccc1)N(Cc1ccc2c(c1)OCO2)C(=O)c1ccccc1O` (stereo unspecified) the figure was 4.13%.
With `Cc1cccc(C(=O)Nc2cccc(OC(=O)c3cccc(C)c3)c2)c1` the figure was 51.4%.
To `COC(=O)COc1cccc(NC(=O)c2cc(OC)cc(OC)c2)c1` belongs 58.8%; to `O=C(O)COc1cccc(NC(=O)c2ccccc2)c1`, -6.49%.
With `Cc1cccc(C(=O)Nc2cccc(OCC(=O)O)c2)c1`, the inhibition is -11.3%.
With `Cc1cccc(N(C(=O)c2snc(C(N)=O)c2N)C(C(=O)NCc2ccccc2)c2ccncc2)c1` (stereo unspecified) the figure was 11.8%; with `O=C(COc1ccc(-n2cnnn2)cc1)Nc1cccc(Cl)c1Cl`, 5.43%.
To `Cc1nnc(N/N=C/c2ccccc2C(F)(F)F)n1N` belongs 3.91%.
To `Cc1cc(Cl)nc(Cl)c1C(=O)NCCc1ccccc1` belongs 5.34%; to `CC(C)Cc1nnc(NC(=O)CCC(=O)Nc2ccc(Cl)cc2)s1`, 12.6%.
As for `CCc1nnc(NC(=O)CCS(=O)(=O)c2ccc(C)cc2)s1`, the inhibition was 77.7%.
With `C=CCOC(=O)/C(=C\c1ccccc1)NC(=O)c1ccco1` the figure was -12.7%; with `C[C@H](NC(=O)c1nc[nH]c1C(=O)N1CCN(C(=O)OC(C)(C)C)CC1)C(=O)OC(C)(C)C`, -4.48%; with `COc1ccc(OCCCN2CCc3ccccc3C2)cc1`, 46.6%.
As to `O=[N+]([O-])c1ccc(OCCCCN2CCc3ccccc3C2)cc1`, the inhibition is 57.5%.
To `Cc1ccc2nc(/N=C(\N)NC(=O)N3c4ccccc4Sc4ccccc43)nc(C)c2c1` belongs 10.2%; to `Cc1ccc2nc(N=C(N)N)nc(C)c2c1`, 30.9%; to `Cc1nc(/N=C(\N)NC(=O)c2ccccc2)nc2ccccc12`, -4.45%.
Regarding `Cc1cc2nc(/N=C(\N)NC(=O)N3c4ccccc4Sc4ccccc43)nc(C)c2cc1C`, the inhibition was -20.4%.
To `Cc1ccccc1Cn1cc(S(=O)(=O)c2ccc(C(C)C)cc2)c(=O)c2cc3c(cc21)OCO3` belongs 11.4%; to `Cc1ccc(S(=O)(=O)NC(CCc2ccccc2)CC(=O)C(C)(C)C)cc1` (stereo unspecified), 0.24%; to `CCOC(=O)CN1C2=NCCCN2c2ccccc21`, 15.4%.
To `O=C(Cc1ccc(Cl)cc1)Nc1cccnc1` belongs 30.9%; to `O=C(O)c1ccccc1Nc1cc(Cl)c2nonc2c1[N+](=O)[O-]`, 71.1%.
With `O=C(O)c1ccc(Nc2cc(Cl)c3nonc3c2[N+](=O)[O-])cc1`, the inhibition worked out at 76%.
With `CC(NC(=O)c1cc(S(=O)(=O)N2CCOCC2)ccc1N1CCCC1)c1ccc(Cl)c(Cl)c1` (stereo unspecified) the figure was 4.97%; with `Cc1cccc(Cn2c(N3CCN(C)CC3)nc3c2c(=O)n(C)c(=O)n3C)c1`, -18%; with `CCOC(=O)c1c(NC(=O)COC(=O)c2ccccn2)sc(C)c1C`, 37%.
To `CCOC(=O)c1c(NC(=O)COC(=O)c2nccnc2N)sc2c1CCC2` belongs 26.4%; to `Cc1ccc(CN2C(=O)CSC2c2ccccc2F)cc1` (stereo unspecified), 10.3%; to `CCCCCCn1c(COc2ccccc2F)nnc1SCC(=O)c1c(N)n(C)c(=O)n(C)c1=O`, -10.3%.
Consider `CC1=CS(=O)(=O)CC1Sc1nc(C)n[nH]1` (stereo unspecified), for which the inhibition is -1.03%.
To `Cc1ccc(O)c(C(=O)c2cnc3c(c2)c(=O)n(C)c(=O)n3C)c1` belongs -3.64%; to `O=C(Cn1ccc2cc(S(=O)(=O)N3CCCC3)ccc21)NCc1ccco1`, 21.9%; to `CN1C(=O)N(C)c2ccc(Br)c3cccc1c23`, 6.26%.
With `CN1C(=O)N(C)c2cccc3cccc1c23` the figure was 0.15%; with `OCC1(Cc2ccccc2)CCN(Cc2cnc(-c3cccc4ccccc34)nc2)CC1`, 4.25%; with `CCC(C)NC(=O)Cn1c(=O)sc2ccccc21` (stereo unspecified), 1.3%.
As for `Cc1ccc2cccc(OCC(=O)Nc3cccc(S(=O)(=O)N4CCCC4)c3)c2n1`, the inhibition came out at 4.51%.
With `O=C(CSc1nc2ccccc2nc1N1CCOCC1)Nc1ccccc1F` the figure was 6.49%.
Regarding `CCN(CC(=O)Nc1ccc(NC(C)=O)cc1)C(=O)c1cc(CN2C(=O)c3ccccc3C2=O)ccc1OC`, the inhibition is -15%.
With `Cc1c(Cl)cccc1NC(=S)N(C)CCC#N` the figure was -8.13%.
To `COc1ccc(C(=O)C2CCCN(Cc3cccc(C)n3)C2)c(OC)c1` (stereo unspecified) belongs 19.9%; to `COc1cccc(C(=O)C2CCCN(Cc3ccccn3)C2)c1` (stereo unspecified), 23%.
With `COc1cccc(C(=O)C2CCCN(Cc3cccc(C)n3)C2)c1` (stereo unspecified) the figure was 37.8%; with `COc1ccc(C(=O)C2CCCN(Cc3ccccn3)C2)c(OC)c1` (stereo unspecified), 21.8%; with `CCOc1ccccc1N1CCN(C(=O)c2cc[n+]([O-])cc2)CC1`, 15.7%.
Take `CC(=O)Nc1ccc(S(=O)(=O)NCCc2csc(C)n2)cc1`: the inhibition is -0.23%.
To `Cc1ccccc1OCCCC(=O)NCc1ccco1` belongs 15.7%; to `O=C(Nc1nc2ccccc2[nH]1)c1cc2ccccc2o1`, 34.8%; to `C/C(=N\Nc1nc2ccccc2[nH]1)c1ccccn1`, 78.5%.
To `CCOc1ncccc1C(=O)OCc1ccc([N+](=O)[O-])cc1` belongs 57.5%.
With `CCn1c(N2CCN(C(=S)NC)CC2)nc2ccccc21` the figure was -6.07%; with `CC(C1CC1)N(Cc1ccccc1)C(=S)Nc1cccc(C(F)(F)F)c1` (stereo unspecified), 66.8%; with `Cc1ccc2c(c1)N=C(c1ccc(Cl)cc1)CO2`, 29%.
With `Cc1ccc2c(c1)N=C(c1ccc(F)cc1)CO2`, the inhibition worked out at 30.4%.
With `COc1ccc(C2=Nc3cc(C)ccc3OC2)cc1` the figure was 23.2%; with `Clc1ccc(C2=Nc3cc(Cl)ccc3OC2)cc1`, 15.6%.
With `Cc1cc(=O)[nH]c(SCC(=O)N2CCC(Cc3ccccc3)CC2)n1` the figure was 0.43%; with `CCN(C(=O)c1cc2cc3ccc(C)cc3nc2o1)c1ccc(OC)cc1`, 75.9%.
With `CS(=O)(=O)N1CCC(C(=O)N2CCN(c3ccc(F)cc3)CC2)CC1` the figure was -0.02%; with `O=C(NCC(=O)N1CCc2ccccc2C1)c1ccc(Cl)cc1Cl`, 7.88%; with `O=C(c1cc([N+](=O)[O-])ccc1Cl)N1CCc2ccccc21`, 43%.
Take `O=C(c1cc([N+](=O)[O-])ccc1N1CCCCC1)N1CCc2ccccc21`: the inhibition amounted to 21%.
Turning to `C/C(CC(=O)Nc1ccc(Cl)cc1Cl)=N\NC(=O)c1ccco1`, the inhibition was determined as 62.2%.
With `Cc1c2ccccc2nc2c(F)c(NC(C)C)c(F)c(F)c12` the figure was 25.6%; with `Cc1c2ccccc2nc2c(F)c(N(C)C)c(F)c(F)c12`, 67.8%.
To `CCCn1c(NC(=O)c2cccc(S(=O)(=O)N3CCCC3)c2)nc2ccccc21` belongs 12.3%; to `Cc1[nH][nH]c(=O)c1N=Nc1ccccc1Cl`, 2.18%.
As for `Cc1[nH]n(S(=O)(=O)c2ccccc2)c(=O)c1N=Nc1cccc(Cl)c1`, the inhibition turned out to be 70.6%.
With `C#CCOCCOCCOCCNc1nc(N2CCN(C(=O)[C@H](CCC(=O)O)n3cc([C@@H](N)[C@H](C)CC)nn3)CC2)nc(N2CCN(C(=O)[C@H](CCCCN)n3cc([C@@H](N)CC(N)=O)nn3)CC2)n1` the figure was -0.95%; with `CCOC(=O)Cn1c(=O)cc(C)c2cccc(C)c21`, 78.8%; with `Cc1cccc2c(=O)c(Br)c(C)n(Cc3ccccc3)c12`, -19.5%.
With `CC(NC(=S)NC(=O)c1ccccc1)c1ccccc1` (stereo unspecified) the figure was 38.7%; with `COc1ccc(OC)c(C2Nc3ccccc3NC3=C2C(=O)CC(C)(C)C3)c1` (stereo unspecified), 3.61%; with `Cc1ccc(C)c(NC(=O)CN(C)C(=O)C2=NNC(=O)CC2)c1`, 10.7%.
With `NS(=O)(=O)c1ccc(NC(=O)COC(=O)c2cc(Cl)ccc2[N+](=O)[O-])cc1` the figure was 16.2%.
Turning to `CC(C)(C)NC(=O)COC(=O)c1cc(Cl)ccc1[N+](=O)[O-]`, the inhibition is 70.2%.
Turning to `O=C(C1=C(O)C(=O)N(CCCn2ccnc2)C1c1ccc(F)cc1)c1ccco1` (stereo unspecified), the inhibition is 1.68%.
With `CC(C)(C)NS(=O)(=O)c1ccc(NC(=O)C2CC(=O)N(CCc3ccc(F)cc3)C2)cc1` (stereo unspecified) the figure was 6.94%; with `COc1ccc(CCN2CC(C(=O)NCC3(O)CCCCC3)CCC2=O)cc1` (stereo unspecified), -4.96%.
With `Cc1cc(Nc2ccccc2)nc(NCc2ccccc2)n1` the figure was 69.7%; with `Cc1cc(OC2CCCCC2)nc(NCc2ccccc2)n1`, 29.8%; with `Cc1cc(N2CCOCC2)nc(NCc2ccccc2)n1`, 15.7%.
To `Cc1cc(N2CCN(c3ccccc3)CC2)nc(NCc2ccccc2)n1` belongs 36.7%; to `Cc1ccc(SCCC(=O)OCC(=O)Nc2ccc(C(N)=O)cc2)cc1`, -4.28%; to `COc1cc(S(=O)(=O)Nc2ccncc2)ccc1F`, -1.45%.
Regarding `COc1cccc(Nc2nc3cc(OC)ccc3cc2C#N)c1`, the inhibition was 2.07%.
With `O=C(Nc1nn[nH]n1)c1cc(-c2ccc(Cl)c(Cl)c2Cl)nc2ccccc12` the figure was 28.1%; with `Cc1cc2[nH]c(=O)c(=O)[nH]c2cc1S(=O)(=O)N(C)C1CCCCC1`, 13.6%; with `O=C(O)CN1C(=O)CSC1=S`, -1.21%.
With `CC(C)OC(=O)CCCN1C(=O)c2ccc(N)cc2C1=O` the figure was -10.2%.
With `COC(=O)C1=C(C)NC(C)=C(C(=O)OC)C1C(=O)OC1CCCCC1=O` (stereo unspecified) the figure was -9.56%; with `CCOC(=O)C1CCN(CC(=O)Nc2c(C(=O)OC)[nH]c3cccc(C)c23)CC1`, 2.06%; with `CCOC(=O)N1c2ccccc2Sc2ccccc21`, 11.9%.
In the case of `CC(=O)NCC(=O)OCC(=O)N1c2ccccc2Sc2ccccc21`, the inhibition was 15.6%.
